According to the supplement of paper PMC10849652:
About 7,900 targets were measured; listed, in parts, are those with a hit and a random draw of the rest. About 0.6% of all pairs of compound and target were hits.

Legend:
Test in all cases: log2 fold change, soluble protein after heating vs DMSO (PISA); higher = thermal stabilisation; K562 cells, 10 uM, 30 min; active = over 0.2 and 3.5 SD of the protein, either way, in both replicates (recomputed)
[1] = compound: COC1=CC=C(C=C1)CN2C=CC3=C2C=C(C=C3)C(=O)NO
Outline: (§1)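 Thermal stability values are relative to control samples and come from duplicates. They are expressed as log2 fold changes. For measurement, K562 cells (2×10^6 cells/mL) received 10 μM compound for 30 min, and aliquots were heated for 3 min over 48°C-58°C, pooled, and extracted at 4°C in PBS with 0.5% NP-40. Soluble protein, the supernatant after 21,000xg for 90 min, was quantified by TMTpro 16plex LC-MS/MS with equalised channel sums.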

[2] = compound: CON(C)C(=O)N1N=C(c2cc(F)ccc2F)S[C@@]1(CCCN)c1ccccc1 [filanesib]
Outline: as §1

[3] = compound: CO[C@H]1C[C@@H]2CC[C@@H](C)[C@@](O)(O2)C(=O)C(=O)N2CCCC[C@H]2C(=O)O[C@H]([C@H](C)C[C@@H]2CC[C@H](n3cnnn3)[C@H](OC)C2)CC(=O)[C@H](C)/C=C(\C)[C@@H](O)[C@@H](OC)C(=O)[C@H](C)C[C@H](C)/C=C/C=C/C=C/1C [zotarolimus]
Outline: as §1

[4] = compound: COc1cc(C(=O)O)ccc1NC(=O)[C@@H]1N[C@@H](CC(C)(C)C)[C@](C#N)(c2ccc(Cl)cc2F)[C@H]1c1cccc(Cl)c1F [idasanutlin]
Outline: as §1

[5] = compound: COc1cc(Nc2ncc3c(n2)-c2ccc(Cl)cc2C(c2c(F)cccc2OC)=NC3)ccc1C(=O)O [alisertib]
Outline: as §1

[6] = compound: COc1cc2nc(-c3cc(F)ccc3O)nc(N[C@@H]3CNC[C@H]3C(C)(C)O)c2cc1OC
Outline: as §1

[7] = compound: COc1cc2ncnc(Nc3ccc(F)c(Cl)c3)c2cc1OCCCN1CCOCC1 [gefitinib]
Outline: as §1

[8] = compound: COc1cccc2cc(-c3nc([C@H]4CC[C@H](C(=O)O)CC4)n4ncnc(N)c34)[nH]c12
Outline: as §1

[9] = compound: CS(=O)(=O)CCNCc1ccc(-c2ccc3ncnc(Nc4ccc(OCc5cccc(F)c5)c(Cl)c4)c3c2)o1 [lapatinib]
Outline: as §1

[10] = compound: CS(=O)(=O)N1CCN(Cc2cc3nc(-c4cccc5[nH]ncc45)nc(N4CCOCC4)c3s2)CC1 [pictilisib]
Outline: as §1

[11] = compound: CS(=O)(=O)c1ccc(-c2cnc(N)c(C(=O)Nc3ccccc3)n2)cc1
Outline: as §1

[12] = compound: C[C@@H](Oc1cc(-c2cnn(C3CCNCC3)c2)cnc1N)c1c(Cl)ccc(F)c1Cl [crizotinib]
Outline: as §1

[13] = compound: C[C@@H]1COCCN1C2=NC(=NC(=C2)C3(CC3)S(=O)(=O)C)C4=C5C=CNC5=CC=C4
Outline: as §1

[14] = compound: C[C@H](C1=CC=C(C=C1)C(=O)NC2=C3C=CNC3=NC=C2)N
Outline: as §1

[15] = compound: C[C@H](Nc1ncnc2nc[nH]c12)c1cc2cccc(Cl)c2c(=O)n1-c1ccccc1 [duvelisib]
Outline: as §1

[16] = compound: Cc1cc(Nc2cc(CN3CCOCC3)c3nc(C)c(Cc4ccc(Cl)cc4F)n3n2)n[nH]1 [gandotinib]
Outline: as §1

[17] = compound: Cc1cc(Nc2cc(N3CCN(C)CC3)nc(Sc3ccc(NC(=O)C4CC4)cc3)n2)n[nH]1 [tozasertib]
Outline: as §1

[18] = compound: Cc1cc(SCc2sc(-c3ccc(C(F)(F)F)cc3)nc2C)ccc1OCC(=O)O
Outline: as §1

[19] = compound: Cc1ccc(-n2nc(C(C)(C)C)cc2NC(=O)Nc2ccc(OCCN3CCOCC3)c3ccccc23)cc1 [doramapimod]
Outline: as §1

[20] = compound: Cc1ccc(C(=O)N(CCCN)[C@@H](c2nc3cc(Cl)ccc3c(=O)n2Cc2ccccc2)C(C)C)cc1 [ispinesib]
Outline: as §1

Measured: log2 fold change

PTPA (UniProt Q15257)
UniProt Q15257, sequence (Q15257 whole entry, looked up): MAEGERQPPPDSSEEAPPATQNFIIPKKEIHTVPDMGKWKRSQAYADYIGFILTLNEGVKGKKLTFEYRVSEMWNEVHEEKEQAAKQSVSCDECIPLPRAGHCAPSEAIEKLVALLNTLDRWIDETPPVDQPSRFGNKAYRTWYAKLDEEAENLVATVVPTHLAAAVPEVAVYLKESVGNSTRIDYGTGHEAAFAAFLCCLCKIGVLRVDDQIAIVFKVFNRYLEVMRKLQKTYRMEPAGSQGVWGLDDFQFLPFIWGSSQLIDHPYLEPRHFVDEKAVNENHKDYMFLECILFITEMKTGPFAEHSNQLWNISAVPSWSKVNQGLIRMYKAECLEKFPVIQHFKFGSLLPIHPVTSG
inactive: [1] -0.015 | [2] -0.022 | [3] 0.02 | [4] -0.064 | [5] -0.041 | [6] 0.034 | [7] 0.018 | [8] 0.036 | [9] 0.012 | [10] 0.02 | [11] -0.001 | [12] 0.028 | [13] 0.074 | [14] -0.117 | [15] 0.052 | [16] -0.037 | [17] 0.024 | [18] 0.013 | [19] -0.001 | [20] 0.091

PPP1R35 (UniProt Q8TAP8)
UniProt Q8TAP8, sequence (Q8TAP8 whole entry, looked up): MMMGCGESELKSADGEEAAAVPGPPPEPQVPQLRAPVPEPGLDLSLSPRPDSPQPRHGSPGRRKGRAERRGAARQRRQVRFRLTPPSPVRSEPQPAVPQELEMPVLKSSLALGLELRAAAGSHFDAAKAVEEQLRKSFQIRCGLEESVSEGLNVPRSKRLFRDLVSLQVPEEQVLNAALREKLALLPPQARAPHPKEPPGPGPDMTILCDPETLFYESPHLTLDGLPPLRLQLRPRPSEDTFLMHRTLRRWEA
inactive: [1] 0.003 | [2] 0.026 | [3] -0.004 | [4] 0.196 | [5] -0.003 | [6] -0.125 | [7] 0.027 | [8] 0.083 | [9] 0.011 | [10] -0.068 | [11] -0.025 | [12] -0.036 | [13] 0.179 | [14] -0.037 | [15] -0.071 | [16] 0.044 | [17] 0.007 | [18] 0.025 | [19] 0.024 | [20] -0.058

PRPF38B (UniProt Q5VTL8)
UniProt Q5VTL8, sequence (Q5VTL8 whole entry, looked up): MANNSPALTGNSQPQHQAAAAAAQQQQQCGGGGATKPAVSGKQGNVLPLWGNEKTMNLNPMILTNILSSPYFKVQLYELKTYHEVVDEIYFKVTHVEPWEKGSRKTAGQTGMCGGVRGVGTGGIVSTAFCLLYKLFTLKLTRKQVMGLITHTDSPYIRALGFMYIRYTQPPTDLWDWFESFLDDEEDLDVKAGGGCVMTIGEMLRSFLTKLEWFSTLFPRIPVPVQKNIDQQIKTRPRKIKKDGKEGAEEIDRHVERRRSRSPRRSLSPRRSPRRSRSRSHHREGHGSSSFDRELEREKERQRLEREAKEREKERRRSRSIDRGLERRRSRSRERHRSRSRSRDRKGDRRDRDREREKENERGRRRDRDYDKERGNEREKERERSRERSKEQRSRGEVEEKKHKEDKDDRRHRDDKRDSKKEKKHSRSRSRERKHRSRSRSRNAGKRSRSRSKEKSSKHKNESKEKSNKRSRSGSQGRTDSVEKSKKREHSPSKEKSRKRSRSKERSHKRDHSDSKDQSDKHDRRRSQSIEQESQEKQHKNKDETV
active: [14] -0.269
inactive: [1] -0.004 | [2] 0.163 | [3] 0.016 | [4] 0.039 | [5] -0.09 | [6] 0.083 | [7] 0.002 | [8] 0.043 | [9] 0.027 | [10] 0.065 | [11] -0.051 | [12] -0.026 | [13] 0.058 | [15] 0.023 | [16] 0.001 | [17] -0.022 | [18] -0.002 | [19] 0.005 | [20] 0.193

PUF60 (UniProt Q9UHX1)
UniProt Q9UHX1, sequence (Q9UHX1 whole entry, looked up): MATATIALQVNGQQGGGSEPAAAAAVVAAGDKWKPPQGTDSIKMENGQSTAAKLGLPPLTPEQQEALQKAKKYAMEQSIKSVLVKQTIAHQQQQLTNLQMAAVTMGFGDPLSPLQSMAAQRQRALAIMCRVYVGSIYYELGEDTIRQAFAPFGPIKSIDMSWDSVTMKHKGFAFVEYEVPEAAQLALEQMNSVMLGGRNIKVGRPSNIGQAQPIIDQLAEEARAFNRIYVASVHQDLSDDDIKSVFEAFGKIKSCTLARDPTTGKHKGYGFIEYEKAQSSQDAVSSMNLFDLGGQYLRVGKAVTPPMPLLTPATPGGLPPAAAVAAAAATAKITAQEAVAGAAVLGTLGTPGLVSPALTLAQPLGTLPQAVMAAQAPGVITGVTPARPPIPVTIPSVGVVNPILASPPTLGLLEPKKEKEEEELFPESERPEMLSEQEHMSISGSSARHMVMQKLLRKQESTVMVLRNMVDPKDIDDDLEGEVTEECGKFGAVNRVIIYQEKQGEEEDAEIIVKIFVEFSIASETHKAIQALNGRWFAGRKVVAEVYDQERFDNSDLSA
inactive: [1] 0.007 | [2] 0.087 | [3] 0.026 | [4] 0.022 | [5] -0.05 | [6] -0.028 | [7] 0.014 | [8] 0.008 | [9] 0.063 | [10] 0 | [11] -0.012 | [12] 0.031 | [13] 0.025 | [14] -0.199 | [15] 0.01 | [16] -0.09 | [17] 0.081 | [18] 0.056 | [19] -0.041 | [20] 0.039

PRIM1 (UniProt P49642)
UniProt P49642, sequence (P49642 whole entry, looked up): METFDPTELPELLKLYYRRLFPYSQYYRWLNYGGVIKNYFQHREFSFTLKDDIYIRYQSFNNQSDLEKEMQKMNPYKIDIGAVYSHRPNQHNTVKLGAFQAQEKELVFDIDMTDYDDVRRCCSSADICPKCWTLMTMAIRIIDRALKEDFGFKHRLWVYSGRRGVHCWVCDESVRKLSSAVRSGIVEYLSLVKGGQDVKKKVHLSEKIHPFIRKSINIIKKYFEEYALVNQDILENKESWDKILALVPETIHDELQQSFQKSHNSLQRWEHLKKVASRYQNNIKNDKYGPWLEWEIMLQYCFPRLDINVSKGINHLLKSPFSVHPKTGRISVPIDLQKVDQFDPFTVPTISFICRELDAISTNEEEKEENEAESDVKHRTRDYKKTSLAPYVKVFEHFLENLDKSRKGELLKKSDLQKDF
inactive: [1] 0.04 | [2] 0.001 | [3] 0.073 | [4] -0.06 | [5] 0.052 | [6] -0.012 | [7] 0.011 | [8] -0.053 | [9] 0.007 | [10] 0.021 | [11] 0.051 | [12] -0.066 | [13] 0.039 | [14] 0.086 | [15] -0.011 | [16] -0.131 | [17] 0.001 | [18] 0.102 | [19] 0.007 | [20] -0.082

PSMD12 (UniProt O00232)
UniProt O00232, sequence (O00232 whole entry, looked up): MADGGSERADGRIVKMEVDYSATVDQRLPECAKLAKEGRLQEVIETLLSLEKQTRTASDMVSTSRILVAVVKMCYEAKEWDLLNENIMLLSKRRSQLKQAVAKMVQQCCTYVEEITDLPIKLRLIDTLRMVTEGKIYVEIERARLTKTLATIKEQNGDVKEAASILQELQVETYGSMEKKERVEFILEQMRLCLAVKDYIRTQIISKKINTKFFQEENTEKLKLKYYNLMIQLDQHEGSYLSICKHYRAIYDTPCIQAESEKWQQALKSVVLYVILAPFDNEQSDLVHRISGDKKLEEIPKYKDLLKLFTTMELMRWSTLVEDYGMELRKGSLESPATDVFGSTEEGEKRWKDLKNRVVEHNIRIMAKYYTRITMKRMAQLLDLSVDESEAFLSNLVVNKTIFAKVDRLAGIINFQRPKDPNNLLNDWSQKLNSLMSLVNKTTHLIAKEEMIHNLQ
inactive: [1] -0.015 | [2] 0.047 | [3] 0.013 | [4] -0.025 | [5] -0.096 | [6] -0.07 | [7] -0.018 | [8] -0.067 | [9] 0.096 | [10] -0.059 | [11] 0.053 | [12] 0.009 | [13] -0.03 | [14] 0.073 | [15] -0.053 | [16] 0.029 | [17] 0.068 | [18] 0.057 | [19] 0.019 | [20] 0.003

PLIN2 (UniProt Q99541)
active: [2] -0.44 | [6] -0.891 | [12] -0.841 | [20] -2.6
inactive: [1] -0.014 | [3] -0.041 | [4] -0.107 | [5] 0.058 | [7] 0.003 | [8] 0.028 | [9] -0.093 | [10] 0.023 | [11] -0.103 | [13] 0.054 | [14] 0.03 | [15] 0.098 | [16] -0.31 | [17] -0.086 | [18] 0.031 | [19] -0.092

PIGT (UniProt Q969N2)
inactive: [1] -0.004 | [2] 0 | [3] 0.012 | [4] -0.02 | [5] -0.081 | [6] 0.046 | [7] -0.006 | [8] -0.013 | [9] 0.027 | [10] -0.007 | [11] 0.033 | [12] 0.023 | [13] -0.017 | [14] 0.005 | [15] -0.045 | [16] -0.029 | [17] 0.029 | [18] 0.047 | [19] 0.036 | [20] 0

PSMA3 (UniProt P25788)
inactive: [1] 0.015 | [2] 0.034 | [3] 0.044 | [4] 0.019 | [5] -0.04 | [6] -0.079 | [7] -0.025 | [8] -0.003 | [9] 0.062 | [10] -0.053 | [11] 0.011 | [12] 0.052 | [13] -0.012 | [14] -0.117 | [15] -0.074 | [16] 0.054 | [17] 0.046 | [18] 0.007 | [19] 0.018 | [20] -0.002

PTMA (UniProt P06454)
UniProt P06454, sequence (P06454 whole entry, looked up): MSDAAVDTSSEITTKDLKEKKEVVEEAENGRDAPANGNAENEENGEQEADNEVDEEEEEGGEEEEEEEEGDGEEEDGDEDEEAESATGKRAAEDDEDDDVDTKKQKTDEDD
inactive: [1] 0.118 | [2] -0.093 | [3] -0.054 | [4] -0.045 | [6] -0.049 | [7] 0.029 | [8] 0.043 | [9] -0.016 | [10] 0.001 | [11] -0.041 | [12] -0.302 | [13] -0.155 | [14] -0.034 | [15] 0.006 | [16] 0.059 | [17] 0.154 | [18] -0.042 | [19] 0.072 | [20] 0.199
active: [5] -0.596

PRPF40A (UniProt O75400)
UniProt O75400, sequence (O75400 whole entry, looked up): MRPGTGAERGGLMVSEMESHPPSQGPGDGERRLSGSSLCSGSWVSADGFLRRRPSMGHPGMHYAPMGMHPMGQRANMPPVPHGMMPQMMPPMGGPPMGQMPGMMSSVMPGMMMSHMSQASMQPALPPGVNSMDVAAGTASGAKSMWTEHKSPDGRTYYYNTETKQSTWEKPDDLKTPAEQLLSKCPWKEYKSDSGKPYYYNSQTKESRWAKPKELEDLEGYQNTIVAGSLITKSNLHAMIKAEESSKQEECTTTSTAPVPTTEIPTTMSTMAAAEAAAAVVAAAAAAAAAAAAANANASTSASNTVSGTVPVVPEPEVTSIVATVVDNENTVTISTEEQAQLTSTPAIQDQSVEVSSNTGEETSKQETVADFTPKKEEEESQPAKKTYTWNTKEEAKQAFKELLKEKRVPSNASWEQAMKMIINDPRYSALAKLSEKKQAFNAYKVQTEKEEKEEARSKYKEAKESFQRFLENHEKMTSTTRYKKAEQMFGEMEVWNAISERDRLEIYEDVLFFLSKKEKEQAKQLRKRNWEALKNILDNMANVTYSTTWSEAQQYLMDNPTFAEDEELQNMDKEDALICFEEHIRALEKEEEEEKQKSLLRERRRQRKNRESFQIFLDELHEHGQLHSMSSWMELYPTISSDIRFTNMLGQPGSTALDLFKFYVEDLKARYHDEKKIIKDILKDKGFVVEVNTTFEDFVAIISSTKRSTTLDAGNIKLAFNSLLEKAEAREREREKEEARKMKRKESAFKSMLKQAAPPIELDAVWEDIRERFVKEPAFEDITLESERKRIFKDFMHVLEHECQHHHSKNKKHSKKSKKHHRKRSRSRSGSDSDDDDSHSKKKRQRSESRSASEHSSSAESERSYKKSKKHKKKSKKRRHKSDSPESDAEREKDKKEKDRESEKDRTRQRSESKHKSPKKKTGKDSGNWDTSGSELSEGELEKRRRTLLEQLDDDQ
inactive: [1] 0.082 | [2] 0.135 | [3] 0.029 | [4] 0.058 | [5] 0.024 | [6] -0.091 | [7] 0.042 | [8] -0.045 | [9] 0.018 | [10] -0.027 | [11] -0.023 | [12] 0.071 | [13] 0.105 | [14] -0.061 | [15] 0.018 | [16] -0.04 | [17] 0.061 | [18] 0.104 | [19] 0.021 | [20] -0.034

PSMC6 (UniProt P62333)
inactive: [1] -0.059 | [2] 0.083 | [3] -0.003 | [4] 0.005 | [5] -0.093 | [6] -0.024 | [7] -0.038 | [8] -0.057 | [9] 0.049 | [10] -0.054 | [11] 0.032 | [12] 0.022 | [13] -0.047 | [14] 0.116 | [15] -0.033 | [16] 0.054 | [17] 0.031 | [18] -0.002 | [19] 0.021 | [20] 0.007

PAK4 (UniProt O96013)
inactive: [1] -0.106 | [2] 0.068 | [3] 0.03 | [4] -0.021 | [5] 0.153 | [6] 0.195 | [7] 0 | [8] 0.075 | [9] -0.047 | [10] 0.072 | [11] -0.028 | [12] -0.033 | [13] 0.058 | [14] -0.017 | [15] 0.037 | [16] -0.028 | [17] -0.013 | [18] 0.021 | [19] -0.042 | [20] -0.111

PKN1 isoform 2 (UniProt Q16512)
UniProt Q16512, sequence (Q16512 whole entry, looked up): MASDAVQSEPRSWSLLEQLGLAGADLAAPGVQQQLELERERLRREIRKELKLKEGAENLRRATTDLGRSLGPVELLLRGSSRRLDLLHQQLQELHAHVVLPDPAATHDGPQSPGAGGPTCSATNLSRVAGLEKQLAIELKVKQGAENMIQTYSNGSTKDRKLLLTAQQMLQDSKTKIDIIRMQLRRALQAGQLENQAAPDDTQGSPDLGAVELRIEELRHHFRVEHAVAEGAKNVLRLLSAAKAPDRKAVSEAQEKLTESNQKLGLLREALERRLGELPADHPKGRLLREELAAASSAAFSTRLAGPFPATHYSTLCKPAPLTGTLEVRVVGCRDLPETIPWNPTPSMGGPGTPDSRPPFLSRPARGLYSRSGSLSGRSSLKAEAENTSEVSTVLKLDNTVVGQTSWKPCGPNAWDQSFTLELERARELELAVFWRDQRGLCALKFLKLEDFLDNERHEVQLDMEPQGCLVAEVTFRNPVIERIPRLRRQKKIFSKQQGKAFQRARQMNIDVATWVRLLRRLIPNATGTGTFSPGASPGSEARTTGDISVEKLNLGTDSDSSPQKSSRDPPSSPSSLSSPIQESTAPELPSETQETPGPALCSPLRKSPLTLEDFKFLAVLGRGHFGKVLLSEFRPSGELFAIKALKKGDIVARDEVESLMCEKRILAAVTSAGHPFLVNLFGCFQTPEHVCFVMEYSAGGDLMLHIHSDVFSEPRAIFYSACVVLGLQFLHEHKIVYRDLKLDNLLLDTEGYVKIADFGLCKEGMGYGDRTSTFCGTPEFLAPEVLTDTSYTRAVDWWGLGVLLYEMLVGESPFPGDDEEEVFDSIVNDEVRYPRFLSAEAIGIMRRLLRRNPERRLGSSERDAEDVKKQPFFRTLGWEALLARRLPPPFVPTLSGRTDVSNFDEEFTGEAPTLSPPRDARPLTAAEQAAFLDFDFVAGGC
inactive: [1] 0.001 | [2] 0.019 | [3] 0.046 | [4] -0.05 | [5] -0.021 | [6] -0.217 | [7] 0.001 | [8] -0.044 | [9] -0.009 | [10] -0.007 | [11] 0.03 | [12] -0.233 | [13] -0.015 | [14] -0.12 | [15] 0.001 | [16] -0.165 | [17] -0.052 | [18] 0.075 | [19] 0.022 | [20] -0.065

PMM1 (UniProt Q92871)
UniProt Q92871, sequence (Q92871 whole entry, looked up): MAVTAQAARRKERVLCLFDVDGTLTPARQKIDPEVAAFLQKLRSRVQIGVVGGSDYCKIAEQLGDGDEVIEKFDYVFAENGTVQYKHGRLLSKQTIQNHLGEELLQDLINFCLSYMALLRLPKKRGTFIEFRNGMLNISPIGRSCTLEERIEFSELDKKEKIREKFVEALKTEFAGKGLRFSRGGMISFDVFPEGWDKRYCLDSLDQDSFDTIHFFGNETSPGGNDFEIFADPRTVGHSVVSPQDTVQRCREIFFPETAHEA
inactive: [1] -0.084 | [2] 0.021 | [3] -0.003 | [4] 0.022 | [5] -0.039 | [6] 0.124 | [7] 0.16 | [8] 0.022 | [9] -0.02 | [10] -0.17 | [11] 0.051 | [12] 0.008 | [13] 0.032 | [14] 0.019 | [15] 0.07 | [16] -0.075 | [17] -0.114 | [18] -0.011 | [19] 0.027 | [20] 0.026

PATL1 (UniProt Q86TB9)
inactive: [1] -0.015 | [2] -0.009 | [3] 0.076 | [4] 0.049 | [5] -0.035 | [6] -0.135 | [8] 0.069 | [9] 0.05 | [10] -0.115 | [11] -0.014 | [12] -0.201 | [13] -0.037 | [14] 0.122 | [15] -0.002 | [16] -0.139 | [17] -0.014 | [18] 0.039 | [19] 0.12
active: [20] -0.339
